According to PubChem BioAssay (Tox21):
“And” between values parts separate entries of the source, which are not always exact repeats. Identical values can stand only once. Records with an inconclusive call do not appear. Where a call stands in place of a potency, no number is given. Where a structure was tested more than once in an assay, its records may differ in their call. The source made the active and inactive calls. Unless noted, calls follow the shape of the dose curve; as a rule, active = well fitted curve in the direction sought with a large enough effect in the repeat runs; inconclusive = weak or mixed curves; inactive = no such curve, though single readings can be large; an effect the other way counts as inactive or inconclusive.

Columns and labels:
[1] = A CellTox Green Cytotoxicity Assay to monitor cytotoxicity in HepG2 cells - 8 hour (AID 1224890); also: nearly all actives have a fitted effect of over 45% in size
Method in brief: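 HepG2, 600 cells/well premixed w/ CellTox Green; 5 h settle, 37 C/5% CO2; pintool cpd add (DMSO); 37 C, 40 h; fluorescence read at 0, 8, 16, 24, 32, 40 h.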

[2] = qHTS assay to identify small molecule antagonists of the estrogen receptor alpha (ER-alpha) signaling pathway using the BG1 cell line in the presence of 0.1 nM 17-beta-estradiol - cell viability counter screen (AID 1259241); also: nearly all actives have a fitted effect of over 40% in size; also: potency is read from the fitted curve at half-maximal effect
Method in brief: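 Cytotoxicity counter-screen: live-cell protease activity measured by fluorescence (30 min reagent step) in the same wells. Cells were VM7Luc4E2 with endogenous ER-alpha and ERE-driven luciferase, treated 22 hr at 37C alongside 0.1 nM 17beta-estradiol final.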

[3] = qHTS assay to identify small molecule antagonists of the androgen receptor (AR) signaling pathway using the MDA cell line in the presence of 0.5 nM R1881 - cell viability counter screen (AID 1259242); also: nearly all actives have a fitted effect of over 45% in size; also: potency is read from the fitted curve at half-maximal effect
Method in brief: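 Live-cell protease fluorescence, CellTiter-Fluor, 30 min at 37C. Cells: MDA-kb2, 3,000/well, preincubated 5 hr. Compounds plus 0.5 nM R1881 final, 16 hr, 37C, 0% CO2.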

[4] = target: Estrogen receptor (Homo sapiens) (UniProt P03372); assay: qHTS assay to identify small molecule antagonists of the estrogen receptor alpha (ER-alpha) signaling pathway using the BG1 cell line in the presence of 0.1 nM 17-beta-estradiol (AID 1259244); also: nearly all actives have a fitted effect of over 50% in size; also: potency is read from the fitted curve at half-maximal effect
Chain of Estrogen receptor (Homo sapiens) (P03372 whole entry, looked up): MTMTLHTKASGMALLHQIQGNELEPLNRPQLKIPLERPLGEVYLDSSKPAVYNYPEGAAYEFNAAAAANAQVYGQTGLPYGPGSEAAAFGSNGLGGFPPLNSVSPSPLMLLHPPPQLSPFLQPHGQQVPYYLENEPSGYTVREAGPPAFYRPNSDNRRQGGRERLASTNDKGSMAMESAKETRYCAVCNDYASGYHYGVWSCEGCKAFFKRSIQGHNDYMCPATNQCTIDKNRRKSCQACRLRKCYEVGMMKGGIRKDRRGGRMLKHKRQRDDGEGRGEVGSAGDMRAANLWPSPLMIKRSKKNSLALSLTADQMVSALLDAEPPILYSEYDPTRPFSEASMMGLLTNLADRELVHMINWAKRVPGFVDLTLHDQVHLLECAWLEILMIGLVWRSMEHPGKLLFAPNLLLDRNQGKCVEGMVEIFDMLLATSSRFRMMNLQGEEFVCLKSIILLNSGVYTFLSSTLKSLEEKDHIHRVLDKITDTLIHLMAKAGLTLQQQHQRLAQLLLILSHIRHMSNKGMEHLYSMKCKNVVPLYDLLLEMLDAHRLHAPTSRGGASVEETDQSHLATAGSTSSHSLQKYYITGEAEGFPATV
Method in brief: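 Luminescence after ONE-Glo (30 min, room temperature) measured ERE-luciferase activity in VM7Luc4E2 cells treated 22 h with compound and 0.1 nM final 17beta-estradiol as stimulator.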

[5] = qHTS assay to identify small molecule phospholipidosis (PLD) inducers (AID 1259344; active = well fitted curve in the direction sought with a large enough effect; an effect the other way counts as inactive or inconclusive)
Method in brief: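 Accumulated phospholipid, stained red by LipidTOX during 24 h compound treatment of HepG2 cells at 37 C, is quantified from images as pit number and intensity, normalised per cell using Hoechst-stained nuclei.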

[6] = qHTS assay to identify small molecule HDAC inhibitors (AID 1259364); also: potency is read from the fitted curve at half-maximal effect;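 also: wild-type HCT-116 cells with endogenous class I/II HDAC activity; nearly all actives have a fitted effect of over 45% in size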
Method in brief: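 HCT-116 (wild type), 1,500 cells/well, overnight; compound 2 hr 37C 5% CO2; HDAC-Glo I/II reagent 30 min RT; luminescence readout.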

[7] = qHTS assay to identify small molecule HDAC inhibitors - cell viability counter screen (AID 1259365); also: series mostly up to about 92 µM; nearly all actives have a fitted effect of over 50% in size
Method in brief: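 CellTiter-Glo luminescence (30 min, room temperature) reported viability after a 2 h compound exposure at 37 C. Cells: wild-type HCT-116, 1,500 per well, seeded the night before.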

[8] = qHTS assay to identify small molecule agonists of the sonic hedgehog signaling (Shh) pathway - cell viability counter screen (AID 1259366); also: nearly all actives have a fitted effect of over 50% in size; also: potency is read from the fitted curve at half-maximal effect
Method in brief: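 Cytotoxicity counter screen: CellTiter-Fluor reagent added after 23 h compound exposure, then 1 h at 37C and fluorescence read. Cells were 3T3 Gli1-Luc, seeded 2,000 per well and dosed 4 h post-plating.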

[9] = qHTS assay to identify small molecule antagonists of the sonic hedgehog signaling (Shh) pathway - cell viability counter screen (AID 1259367); also: nearly all actives have a fitted effect of over 55% in size; also: potency is read from the fitted curve at half-maximal effect
Method in brief: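 CellTiter-Fluor signal in conditioned medium-stimulated 3T3 Gli1-Luc cells, 23 hr compound exposure, 37C.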

[10] = qHTS assay to identify small molecule agonists of the sonic hedgehog signaling (Shh) pathway (AID 1259368; calls by dose curve;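 also: NIH/3T3-derived 3T3Gli1-Luc cells carrying a stable Gli1-driven firefly luciferase reporter; series mostly up to about 92 µM; nearly all actives have a fitted effect of over 15% in size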)
Method in brief: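 Read-out: firefly luciferase luminescence from a Gli1 response element reporter stably integrated in NIH/3T3-derived 3T3Gli1-Luc cells, measured 30 min at room temperature after reagent addition. Compound exposure lasted 24 hr at 37 C, 5% CO2.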

[11] = qHTS assay to identify small molecule antagonists of the sonic hedgehog signaling (Shh) pathway (AID 1259369; calls by dose curve; also: nearly all actives have a fitted effect of over 45% in size; also: potency is read from the fitted curve at half-maximal effect)
Method in brief: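 Luminescence readout: firefly Luc under Gli1 response element in 3T3Gli1-Luc cells (NIH/3T3 clone). Antagonist mode, stimulation by conditioned medium; compound exposure 24hr at 37 C, 5% CO2.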

[12] = qHTS assay to identify small molecule agonists of the androgen receptor (AR) signaling pathway in the presence of an antagonist - cell viability counter screen (AID 1259379); also: nearly all actives have a fitted effect of over 25% in size; also: potency is read from the fitted curve at half-maximal effect
Method in brief: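 Viability counter screen: CellTiter-Fluor fluorescence, measured in the same wells as the luciferase read-out. MDA-kb2 cells, 3,000/well, with nilutamide at 3.0uM final and compounds at 15 concentrations, 16 hr at 37C, 0% CO2.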

[13] = qHTS assay to identify small molecule agonists of the estrogen receptor beta (ER-beta) signaling pathway - cell viability counter screen (AID 1259380); also: nearly all actives have a fitted effect of over 30% in size; also: potency is read from the fitted curve at half-maximal effect
Method in brief: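 Luminescence read-out (CellTiter-Glo, 30 min, room temp) taken in the same wells as the beta-lactamase reporter assay; ER-beta-UAS-bla HEK293T cells exposed to DMSO-dissolved compounds for 16 hr at 37C in 2% charcoal-stripped FBS medium.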

[14] = qHTS assay to identify small molecule antagonists of the estrogen receptor beta (ER-beta) signaling pathway - cell viability counter screen (AID 1259382); also: nearly all actives have a fitted effect of over 55% in size; also: potency is read from the fitted curve at half-maximal effect
Method in brief: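 Luminescent ATP read-out (CellTiter-Glo, 30 min, RT) taken in the same wells as the bla reporter assay. HEK293T ER-beta-UAS-bla cells in 2% charcoal-stripped FBS were exposed to compounds with 1nM E2 for 16 hr at 37C.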

[15] = qHTS assay to identify small molecule agonists or antagonists of the thyroid stimulating hormone receptor (TSHR) signaling pathway - wild type cell line counter screen (AID 1259384; calls by dose curve)
Method in brief: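 Counter screen in untransfected Hek293: compounds (15-point titration, triplicate) plus phosphodiesterase inhibitor Ro20-1724 added after 18 h plating; 30 min RT. Intracellular cAMP via competitive d2/cryptate immunoassay, 1 h incubation.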

[16] = target: Estrogen receptor beta (Homo sapiens) (UniProt Q92731); assay: qHTS assay to identify small molecule agonists of the estrogen receptor beta (ER-beta) signaling pathway (AID 1259377; active = well fitted activation curve with a large enough effect in the signal ratio in the repeat runs, not every such curve was filed as active; the % refers to the signal ratio)
Chain of Estrogen receptor beta (Homo sapiens) (Q92731 whole entry, looked up): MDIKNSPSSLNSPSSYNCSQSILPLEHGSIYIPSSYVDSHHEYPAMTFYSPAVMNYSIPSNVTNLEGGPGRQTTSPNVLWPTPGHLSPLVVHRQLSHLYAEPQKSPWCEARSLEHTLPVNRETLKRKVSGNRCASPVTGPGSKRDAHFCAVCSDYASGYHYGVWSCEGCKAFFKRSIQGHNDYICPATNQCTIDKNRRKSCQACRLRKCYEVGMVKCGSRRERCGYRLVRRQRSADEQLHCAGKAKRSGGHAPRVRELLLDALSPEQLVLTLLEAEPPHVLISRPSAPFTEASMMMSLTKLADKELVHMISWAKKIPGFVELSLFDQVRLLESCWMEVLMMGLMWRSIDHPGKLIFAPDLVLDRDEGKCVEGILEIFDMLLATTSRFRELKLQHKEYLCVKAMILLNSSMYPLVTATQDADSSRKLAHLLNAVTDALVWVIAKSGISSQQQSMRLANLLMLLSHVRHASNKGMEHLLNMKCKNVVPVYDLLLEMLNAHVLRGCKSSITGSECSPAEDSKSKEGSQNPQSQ
Method in brief: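 Ratiometric beta-lactamase FRET read-out came after 2 h substrate loading at room temperature. It followed 16 h compound treatment at 37C of GripTite HEK293T cells carrying a UAS-bla reporter, plated in 2% charcoal-stripped FBS medium.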

[17] = target: Estrogen receptor beta (Homo sapiens) (UniProt Q92731); assay: qHTS assay to identify small molecule antagonists of the estrogen receptor beta (ER-beta) signaling pathway (AID 1259378; active = well fitted inhibition curve with a large enough effect in the signal ratio in the repeat runs, not every such curve was filed as active; the % refers to the signal ratio)
Method in brief: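 Antagonist mode: compounds added to beta-lactamase reporter HEK293T ER-beta-UAS cells stimulated with E2 (1nM final), 16 hr at 37C. LiveBLAzer B/G FRET substrate, 2 hours room temperature, fluorescence read-out.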

[18] = target: Estrogen receptor (Homo sapiens) (UniProt P03372); assay: qHTS assay to identify small molecule agonists of the estrogen receptor alpha (ER-alpha) signaling pathway in the presence of an antagonist (AID 1259383; calls by dose curve; also: top concentration of the series differs between compounds; nearly all actives have a fitted effect of over 15% in size)
Method in brief: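 Luciferase luminescence (ONE-Glo, 30min at room temperature) measured in VM7Luc4E2 cells after 22hr compound exposure at 15 concentrations, with 10.0nM ICI-182,780 final present; cells express endogenous ER-alpha and carry four EREs upstream of luciferase.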

[19] = target: Androgen receptor (Homo sapiens) (UniProt P10275); assay: qHTS assay to identify small molecule antagonists of the androgen receptor (AR) signaling pathway using the MDA cell line in the presence of 0.5 nM R1881 (AID 1259243); also: nearly all actives have a fitted effect of over 50% in size; also: potency is read from the fitted curve at half-maximal effect
Chain of Androgen receptor (Homo sapiens) (P10275 whole entry, looked up): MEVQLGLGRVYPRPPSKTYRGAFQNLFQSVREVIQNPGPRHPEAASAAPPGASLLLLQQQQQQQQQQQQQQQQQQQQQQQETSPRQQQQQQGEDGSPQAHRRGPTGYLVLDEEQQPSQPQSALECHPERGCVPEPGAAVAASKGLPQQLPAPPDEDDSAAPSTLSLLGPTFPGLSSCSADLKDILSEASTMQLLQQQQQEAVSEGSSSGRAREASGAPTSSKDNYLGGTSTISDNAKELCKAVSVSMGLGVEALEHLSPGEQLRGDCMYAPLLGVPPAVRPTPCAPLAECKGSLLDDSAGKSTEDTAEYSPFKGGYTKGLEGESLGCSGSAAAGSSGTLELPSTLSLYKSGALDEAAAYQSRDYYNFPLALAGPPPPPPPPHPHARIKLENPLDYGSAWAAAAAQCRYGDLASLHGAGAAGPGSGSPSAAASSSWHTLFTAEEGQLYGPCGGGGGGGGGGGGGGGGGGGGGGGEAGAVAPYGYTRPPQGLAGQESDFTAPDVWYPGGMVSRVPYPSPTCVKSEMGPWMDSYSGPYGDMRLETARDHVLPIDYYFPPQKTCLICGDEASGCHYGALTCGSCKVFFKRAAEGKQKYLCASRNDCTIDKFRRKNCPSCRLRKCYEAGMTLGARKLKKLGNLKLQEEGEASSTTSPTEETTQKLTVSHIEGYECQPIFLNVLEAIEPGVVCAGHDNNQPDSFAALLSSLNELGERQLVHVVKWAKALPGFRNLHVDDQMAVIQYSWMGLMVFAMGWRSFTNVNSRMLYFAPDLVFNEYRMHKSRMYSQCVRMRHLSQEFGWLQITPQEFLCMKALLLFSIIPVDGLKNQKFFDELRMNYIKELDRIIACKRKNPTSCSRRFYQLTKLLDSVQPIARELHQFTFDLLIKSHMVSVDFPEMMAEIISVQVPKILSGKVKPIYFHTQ
Method in brief: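 MDA-kb2, MMTV-luc (AR/GR elements); 3,000 cells/well; cpd + 0.5 nM R1881 final; 16 hr 37C, 0% CO2; ONE-Glo 30 min RT; luminescence.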

[20] = target: Androgen receptor (Homo sapiens) (UniProt P10275); assay: qHTS assay to identify small molecule agonists of the androgen receptor (AR) signaling pathway in the presence of an antagonist (AID 1259381; calls by dose curve; also: nearly all actives have a fitted effect of over 15% in size)
Method in brief: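 Luciferase read-out (ONE-Glo, 30min room temperature) in MDA-kb2 MMTV-reporter cells; agonist mode run in presence of AR antagonist nilutamide, 3.0uM final. Compounds tested as 15-point series, 16hr exposure at 37C, 0% CO2.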

Row | Structure (SMILES) | Potency [1] | Potency [2] | Potency [3] | Potency [4] | Potency [5] | Potency [6] | outcome [7] | Potency [8] | Potency [9] | Potency [10] | Potency [11] | Potency [12] | Potency [13] | Potency [14] | outcome [15] | Potency [16] | Potency [17] | Potency [18] | Potency [19] | outcome [20]
1 | CC(=O)Oc1ccccc1C(=O)Nc1ncc([N+](=O)[O-])s1 | inactive | 16.8 µM (active) | 11.1 µM (active) and 11.9 µM (active) | inactive | inactive | 197 nM (active) and 473 nM (active) | inactive | 22.1 µM (active) and 26.6 µM (active) | 24.8 µM (active) and 26.6 µM (active) | inactive | 9.88 µM (active) and 18.8 µM (active) | 22.1 µM (active) and 13.3 µM (active) | 12.4 µM (active) and 7.5 µM (active) | 22.1 µM (active) | inactive |  |  |  |  | 
2 | O=C(/C=C/c1ccccc1)OCc1ccccc1 | inactive | inactive | inactive | inactive | inactive | inactive | inactive | inactive | inactive | inactive | inactive | inactive | inactive | inactive | inactive | inactive | inactive | inactive |  | 
3 | CN(C)CCN(Cc1cccs1)c1ccccn1 | inactive | inactive | inactive | inactive | inactive | inactive | inactive | inactive | inactive | inactive | inactive | inactive | inactive | inactive | inactive |  |  |  |  | 
4 | CC(C)(C)NC(=O)[C@H]1CC[C@H]2[C@@H]3CC[C@H]4NC(=O)C=C[C@]4(C)[C@H]3CC[C@]12C | inactive | inactive | inactive | inactive | inactive | inactive | inactive | inactive | inactive | inactive | 2.7 µM (active) and inactive | inactive |  | inactive |  |  |  | inactive |  | 
5 | O=C(Nc1ccc(Cl)cc1)Nc1ccc(Cl)c(Cl)c1 | inactive | inactive | 21.7 µM (active) and 23.7 µM (active) | 21.6 µM (active) and 12.2 µM (active) and 16.8 µM (active) | inactive | inactive | inactive | inactive | inactive | inactive | 12.1 µM (active) and inactive | 21.6 µM (active) and 24.3 µM (active) and 26.6 µM (active) | 1.08 µM (active) and 2.17 µM (active) | inactive | inactive | inactive |  |  | 17.1 µM (active) and 13.7 µM (active) and 13.3 µM (active) | inactive
6 | CCOCCOCCO | inactive | inactive | inactive |  |  | inactive | inactive | inactive | inactive | inactive | inactive | inactive | inactive | inactive | inactive |  |  |  | inactive | inactive
7 | COC(C)COC(C)COC(C)CO (centres undefined) | inactive | inactive | inactive | inactive |  | inactive | inactive | inactive | inactive | inactive | inactive | inactive | inactive | inactive | inactive | inactive | inactive | inactive | inactive | inactive
